± gives the standard deviation. Whole data set: some 5,500 sequences, median “pre-steady-state target cleavage rate” near 0.1, cut for the highest 2% near 0.64. For the sample, the highest values were picked, then their nearest neighbours and some sequences at random.
test system: MIWI (PIWIL1) piRISC loaded with piRNA #2 (30 nt); test: pre-steady-state target cleavage rate (min^-1); MIWI and MILI are mouse PIWI proteins and EfPiwi is from a freshwater sponge; tags in brackets are library labels; higher = faster piRNA-guided slicing of the target; conditions: guide: piRNA #2 5'p-UUAGGUAACCCAGUAGAUCCAGAGGAAUUC; auxiliary factor: 500 nM mouse GTSF1
Experimental: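 Cleave-'n-Seq: a library of target RNAs (target site embedded in constant flanks, ACAGCATTCCGCGTTAGTGATATCCG... 5' flank; DNA-blocked outside the site) at 0.1 nM was incubated with 1 nM active mouse MILI or MIWI piRISC (synthetic 5'-monophosphorylated piRNA guide) with or without 500 nM mouse GTSF1 at 33 °C for 1 min to 16 h. Uncleaved targets were sequenced and normalised to non-target controls, and the pooled three trials were fitted to a burst-and-steady-state model to give the pre-steady-state cleavage rate (min^-1; k3 is constrained to at most 1e-4). Sequence is the target site only; target names encode pairing extent (gX:gY) and contiguous / 1-mismatch / 2-mismatch / bulge geometry. Fits with R² ≤ 0 are excluded.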

Sequence	pre-steady-state target cleavage rate
GAAUUCCUCUGGAACUACUGGGUUACGUAA	0.657 ± 0.04
GAAAUCCUCAGGAUCUACUGGGUUACCUAA	0.446 ± 0.051
CAAUUCCUCUCGAUCUACUGGGUAACCUAA	0.476 ± 0.058
CAAUUCCUCUCGGAUCUACUGGGUUACCUAA	0.506 ± 0.065
CUUAAGGUCUGGAUCUUCUGGGUAACCUAA	0.0193 ± 0.011
CUUAACCUCUGGAUCUAGUCGGUUACCUAA	0.0063 ± 0.0049
GAAUUCCUCUGGAACUACUGGGUUACCAAA	0.233 ± 0.056
CUUAUCCUCUGGAUCUACUGGGUUACCAUA	0.497 ± 0.069
GAAUUCCUCUCGAUCUACUGGGUUAGCUAA	0.237 ± 0.052
CAAUUCCUCUGGAACUACUGGGUUUCCUAA	0.348 ± 0.1
CUAUUCCUCAGGAUCUACUGCGUUACCUAA	0.561 ± 0.069
CUUAUCCUCUCGAUCUACUGGGUUACGUAA	0.728 ± 0.046
CAAUUCCACUGGAUCUACUGGGUUACCAAA	0.456 ± 0.083
CAAUUCCUCUGGAAGUACUGGGUUACCUAA	0.651 ± 0.044
GAAUUCCUCUGGCAUCUACUGGGUUACCUAA	0.667 ± 0.17
CAAUUCCUCUGCUUCUACUGGGUUACCUAA	0.653 ± 0.056
CUUAAGGUCUGGAUCUACUCGGUUACCUAA	0.0416 ± 0.02
CUAUACCUCUGGAUCUACUGGGUUACGUAA	0.674 ± 0.032
CUAUGCCUCUGGAUCUACUGGGUUACCUAA	0.275 ± 0.037
CUUUUCCUCUGGACCUACUGGGUUACCUAA	0.157 ± 0.02
CUUAUCCACUGCAUCUACUGGGUUACCUAA	0.314 ± 0.018
CUUAUCCUCUGGAUCUACUGGGUUACCAUAA	0.452 ± 0.06
GAAUUCCUCUGCAACUACUGGGUUACCUAA	0.413 ± 0.048
CUAUUCCACUGGAUCUACUGCGUUACCUAA	0.542 ± 0.056
GAAUUCCACUCGAUCUACUGGGUUACCUAA	0.564 ± 0.056

Sequence	pre-steady-state target cleavage rate
CAAUUCCUCAGGAUCUACUGGGUUACGUAA	0.594 ± 0.058
CUUAAGGAGUGGAUCUACUGGGUUGCCUAA	0.0417 ± 0.011
GAAUUCCUCCGGAUCUACUGGGUUACCUAA	0.407 ± 0.058
CUAUUCCUGUGGAUCUACUGGCUUACCUAA	0.0662 ± 0.017
CUAUUCCUCUGGAUCUUCUGGGUUACCUAA	0.412 ± 0.054
CAAUUCCUCUGGUUCUACUGGGUUACGUAA	0.688 ± 0.045
CUUAAGCUCUGGAUCUACUGGGUUACCUAG [g2:g24:cont:t1G]	0.0755 ± 0.013
CAAUUCCUCUGGAUCUACUGGGUUACCUGA	0.328 ± 0.086
CAAAUCCUCUCGAUCUACUGGGUUACCUAA	0.641 ± 0.05
CAAUUCCUCUGGAUCUACUGGAGUUACCUAA	0.00382 ± 0.0035
CUUAACCUCUGGAUCUAGUGGGUUACCAAA	0.0597 ± 0.0073
CAAUUCCUGUGGAUCUACAGGGUUACCUAA	0.268 ± 0.036
GAAUUCCUCUGGAUCUACUGAGGUUACCUAA	0.00556 ± 0.0037
CUAUUCCUCUGGCAUCUACUGGGUUACCUAA	0.399 ± 0.1
CUUAACCUGCUGGAUCUACUGGGUUACCUAA	0.356 ± 0.036
CAAUUCCUGACGAUCUACUGGGUUACCUAA	0.212 ± 0.034
CUUAAGCUGUGGAUCUACUGGGUUUCCUAA	0.0403 ± 0.019
GAAUUCCUCUGGAUCUACUGGUGUUACCUAA	0.0068 ± 0.0031
CUUAUCCUCUGCAUCUACUGCGUUACCUAA	0.377 ± 0.032
CUUAAGCUCUCGAUCUACAGGGUUACCUAA	0.185 ± 0.012
CUUAAGGACUGGAUCAACUGGCUUACCUAA	0.0268 ± 0.022
CAAUUCCUCUGGAACUACUGGGUUACGUAA	0.517 ± 0.048
CAAUUCCUCUCGAUCUACUCGGUUACCUAA	0.22 ± 0.022
CAAUUCCUCAGCAUCUACUGGGUUACCUAA	0.437 ± 0.044
CUUAUCCUGUGGAUCUACUGGGUUACCUAA	0.443 ± 0.056

Sequence	pre-steady-state target cleavage rate
CUAUUCCUCUGGAUCUACUGGUUACCUAA	0.104 ± 0.026
CUUAUCCUCUGGAUCUACUGGGUUAACUAA	0.407 ± 0.071
CUUAACGUCUCGAUCUACUGGGUUACCUAA	0.357 ± 0.041
GAAUUCCUCUGGUUCUACUGGGUUACCUAA	0.678 ± 0.042
GAAUUCCUCGGAUCUACUGGGUUACCUAA	0.432 ± 0.08
CUUAUCCUCUGGAUCUACUCCGUUACCUAA	0.021 ± 0.009
GAAUUCCUCUGGUUCUACUGGGUUUCCUAA	0.923 ± 0.3
CAAUUGCUCUGGAUCUACUGGGUUACGUAA	0.536 ± 0.067
GAUUUCCUCAGGAUCUACUGGGUUACCUAA	0.459 ± 0.046
CUAUUCCUCUCGAUCUACUGCGUUACCUAA	0.948 ± 0.092
CUUAAGGUCUGGAUCUCCUGGGUUACCUAA	0.0565 ± 0.013
GAAUUCCUCACGAUCUACUGGGUUACCUAA	0.697 ± 0.051
CAAUUCCUCUGAGAUCUACUGGGUUACCUAA	0.545 ± 0.057
CAAUUCCUCUGGAUCUACUGGGUUAGCCUAA	0.651 ± 0.079
CUUAACCUCUCGAUCUACUGGCUUACCUAA	0.173 ± 0.016
CUUAAGGACUGGAUUCUACUGGGUUACCUAA	0.0274 ± 0.024
CAAUUCCUCAGGAUCUUCUGGGUUACCUAA	0.485 ± 0.058
GAAUACCUCUGGAUGUACUGGGUUACCUAA	0.251 ± 0.044
CUUUUCCUCUCGAUCUACUGGGUUACCAAA	0.64 ± 0.048
GAAUUCCUCUGGAUCUACUGGGUUAACUAA	0.674 ± 0.059
CAAUUCCUCUGGAUUACUGGGUUACCUAA	0.692 ± 0.054
CUUUUCCUCUGGAUCUACUGCGUUACCUAA	0.527 ± 0.057
CUAUUCGUCUGGAUCUACUGGGUUACCAAA	0.36 ± 0.064
